Results taken from PubChem BioAssay (NCI).
This is part of a sample that, as a whole, favours compounds with a hit. Of some 79,000 tested, about 15% had one in any assay. Activity calls are given as the source filed them. Cut-off read from the data, not from the text of the source: active = growth inhibition above about 70%; inactive = the rest.

Columns and labels:
[1] = NCI Yeast Anticancer Drug Screen. Data for the rad50 strain (AID 155);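 note: 0% = growth of vehicle-only cultures of the same strain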; settings: S. cerevisiae rad50 strain growth inhibition; at 50.0 µM; active compounds read high
In short: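 Yeast carrying a defined DNA repair defect were exposed to test compounds, and growth was compared with vehicle-treated controls to give percent inhibition.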

[2] = NCI Yeast Anticancer Drug Screen. Data for the mec2-1 strain (AID 157); settings: S. cerevisiae mec2-1 strain, at 50.0 µM, active compounds read high
In short: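 Compounds were applied to mec2-1 yeast cells. Their growth was then compared with that of vehicle-treated cultures to give growth inhibition.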

[3] = NCI Yeast Anticancer Drug Screen. Data for the sgs1 mgt1 strain (AID 161);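 note: 0% = growth of cultures given vehicle only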; settings: S. cerevisiae sgs1 mgt1 strain, at 50.0 µM, active compounds read high
In short: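 This yeast growth screen uses a strain with defined DNA-repair lesions; compound-treated growth is compared with vehicle-treated growth.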

[4] = NCI Yeast Anticancer Drug Screen. Data for the cln2 rad14 strain (AID 165);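 note: 0% = growth equal to vehicle treated cultures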; settings: S. cerevisiae cln2 rad14 strain, at 50.0 µM, active compounds read high
In short: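 Strain: cln2 rad14 yeast, altered in cell cycle control and DNA damage repair. Read-out: growth inhibition vs vehicle.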

[5] = NCI Yeast Anticancer Drug Screen. Data for the bub3 strain (AID 167); settings: S. cerevisiae bub3 mutant strain, at 50.0 µM, active compounds read high
In short: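 Compounds were applied to a genetically altered yeast strain carrying a cell-cycle control defect. Growth inhibition was scored against vehicle-treated controls.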

[6] = NCI Yeast Anticancer Drug Screen. Data for the mlh1 rad18 strain (AID 175); settings: S. cerevisiae mlh1 rad18 strain growth inhibition; at 50.0 µM; active compounds read high
In short: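 A repair-deficient yeast strain is exposed to test compound, and growth is scored relative to vehicle-treated controls.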

Measured: growth inhibition

Nc1cnc(N)nc1
inactive: [1] -8.4% | [2] -18.8% | [3] -21.6% | [4] -24.4% | [5] 11.8% | [6] -17.2%

CC(=O)OCCOc1ccc(C(C)(C)C)cc1
inactive: [1] 45% | [2] -18.4% | [3] 9.25% | [4] 32.5% | [5] 11.8% | [6] 15.2%

CC(=O)c1cccc(NC(=O)Nc2cccc(O)c2)c1
inactive: [1] 4.5% | [2] 19.9% | [3] -5.35% | [4] 7% | [5] 56.1% | [6] -0.25%

O=C(OCc1ccc([N+](=O)[O-])cc1)N1c2ccccc2[C@@]23O[C@]24CCC[C@H]3C#C/C=C\C#C[C@H]14
inactive: [1] 22.1% | [2] 25.2% | [3] 2.45% | [4] -13.6% | [5] 9.85% | [6] -32.6%

O=C(O)c1ccccc1C(=O)c1ccc(Br)cc1
inactive: [1] 8.4% | [2] -20.7% | [3] 10.8% | [4] 14.6% | [5] -3.45% | [6] 10.1%

CC1=Nc2c(ccc3c2C(=O)c2ccccc2C3=O)NC(c2ccncc2)C1 (configuration not stated)
inactive: [1] 31.1% | [2] 5% | [3] 47.6% | [4] 17.6% | [5] 0.35% | [6] 12.4%

COc1ccc(C=Nc2ccc([N+](=O)[O-])cc2O)cc1
inactive: [1] 12.9% | [2] 2.7% | [3] 12.1% | [4] -10.9% | [5] 19.6% | [6] 1.6%

N#Cc1c(C(F)(F)F)cc(-c2cccs2)nc1SC(C(=O)Nc1c(F)cccc1F)c1ccccc1 (configuration not stated)
inactive: [1] 15.8% | [2] -19.6% | [3] 23% | [4] 20.2% | [5] 15% | [6] 25.9%

COC(=O)C(Cc1cc(OC)c(OC)c(OC)c1)(NC(=O)c1ccccc1)P(=O)(OC)OC (configuration not stated)
inactive: [1] -14.2% | [2] -1.75% | [3] -38.4% | [4] -51.6% | [5] 1.05% | [6] -9.7%

c1ccc(-c2nnc(-c3ccccc3)c3nonc23)cc1
inactive: [1] 0.55% | [2] 14.6% | [3] 9.1% | [4] -12.8% | [5] 12.6% | [6] -22.3%

Nc1nc2c(ncn2-c2cccc(Cl)c2)c(=O)[nH]1
inactive: [1] -0.9% | [2] 16.5% | [3] 7.55% | [4] -7.5% | [5] 31.5% | [6] 13.8%

CC(=O)OC1CCC(OC(C)=O)[C@H]2[C@@H]1[C@@H]1S[C@H]2c2ccccc21 (some centres not stated)
inactive: [1] 1% | [2] -1.55% | [3] -0.45% | [4] 11.1% | [5] 12.2% | [6] -1.15%

CC(=O)Nc1ccc2nc(/C=C/c3ccc(N(C)C)cc3)c(=O)oc2c1
inactive: [1] 38.5% | [2] 18.6% | [3] 25.5% | [4] 16.7% | [5] 20.1% | [6] 29.9%

O=C1C(CO)=C[C@@H](O)[C@H]2O[C@@H]12
inactive: [1] 8.25% | [2] 1.5% | [3] 12.6% | [4] 6.8% | [5] 15.9% | [6] 17.4%

CCCCCCCCCCCCCCCCOCC(COS(C)(=O)=O)OS(C)(=O)=O (configuration not stated)
inactive: [1] 20% | [2] 2.15% | [3] 12.2% | [4] 33.3% | [5] 7.9% | [6] 1.5%

NC1=NCCN1
inactive: [1] 31.9% | [2] 11.3% | [3] 3.5% | [4] -1.85% | [5] 16.8% | [6] 24.3%

COc1ccccc1C(O)C(C)(C)C (configuration not stated)
inactive: [1] 50.9% | [2] 2.45% | [3] 7.5% | [4] 8.9% | [5] 8.4% | [6] 28.9%

COc1cc(C(=O)OC2CC3CN(CCc4c[nH]c5ccccc45)CC3CC2OC)cc(OC)c1OC (configuration not stated)
inactive: [1] 5.9% | [2] 3.25% | [3] 28.4% | [4] 32.9% | [5] 5.05% | [6] 45.7%

CC(C)CC1NC(=O)CCC(NC(=O)C(Cc2ccc(O)cc2)NC(=O)OCc2ccccc2)C(=O)NC(Cc2ccccc2)C(=O)NC(Cc2ccccc2)NC1=O (configuration not stated)
inactive: [1] -24.9% | [2] -21.6% | [3] -24% | [4] 8.6% | [5] -7.55% | [6] -18%

O=C(O)C1CC1Br (configuration not stated)
inactive: [1] 9.15% | [2] -15.3% | [3] -3.65% | [4] -14.4% | [5] 2.45% | [6] 5.8%

COC(=O)c1nc(N)nc(N)c1[N+](=O)[O-]
inactive: [1] -8.45% | [2] -17.7% | [3] -22.6% | [4] -15.2% | [5] -4.05% | [6] -14.9%

O=[N+]([O-])c1ccc(OC(=S)N2CCOCC2)cc1
inactive: [1] -7.05% | [2] 9.3% | [3] -8.3% | [4] 0.15% | [5] -10.2% | [6] -0.65%

Cc1cc2nc3c(=O)[nH]c(=O)nc-3n(CCO)c2cc1C
inactive: [1] -0.5% | [2] 1.5% | [3] 8.6% | [4] -39.4% | [5] 6.15% | [6] -9.95%

Cc1ccc(C(=O)CSC2=NCCN2)cc1Cl
inactive: [1] -9.75% | [2] -21.8% | [3] -12.6% | [4] -2.2% | [5] -11.9% | [6] 19.2%

N[n+]1ccccc1
inactive: [1] -9.45% | [2] -6.85% | [3] -9.1% | [4] -37.4% | [5] -4.65% | [6] -2.6%

O=[N+]([O-])c1cccc(S(=O)(=O)SSS(=O)(=O)c2cccc([N+](=O)[O-])c2)c1
inactive: [1] 16.6% | [2] 18.1% | [3] 55.9% | [4] 20.8% | [5] 5.75% | [6] 28.2%

O=C(O)CCCCCNC(=O)c1ccccc1
inactive: [1] 18.3% | [2] 14.8% | [3] 16.2% | [4] 6.4% | [5] -8.2% | [6] 22.2%

CCCCCC/C(C=O)=C\c1ccccc1
inactive: [1] 31.8% | [2] 17.6% | [3] 26.6% | [4] 16.4% | [5] -4.6% | [6] 20.4%

CC(O)CC(C)CO (configuration not stated)
inactive: [1] 23.1% | [2] -20.3% | [3] -9.5% | [4] -55.5% | [5] 15.2% | [6] 18%

Cc1ccc(C)c(NC(=O)Oc2ccc(C(=O)OCc3ccccc3)cc2)c1
inactive: [1] 66.8% | [4] 40.5%
active: [2] 90.8% | [3] 74.9% | [5] 96.5% | [6] 89.5%

Cn1nc(-c2ccccc2)c(C(=O)/C=C/c2ccc(Cl)cc2)c(N2CCCCC2)c1=O
inactive: [1] -30.9% | [2] -21.9% | [3] -36.2% | [4] 1.75% | [5] -22.9% | [6] -22.2%

S=C(Sc1nc2ccccc2[nH]1)Sc1nc2ccccc2[nH]1
inactive: [1] 16.9% | [2] -4.05% | [3] 10.2% | [4] -34.9% | [5] 8.95% | [6] 24.6%

Cc1ccc(NC(=O)/C(CC(=O)c2c[n+](=O)c3ccccc3n2O)=N\NC(=O)C[n+]2ccccc2)cc1
inactive: [1] 14.1% | [2] -1.25% | [3] -1.75% | [4] 24.8% | [5] 20.3% | [6] -0.85%

NC(=O)/C=C1\NC(=O)CS1
inactive: [1] 0.05% | [2] 7.7% | [3] 1% | [4] -31.1% | [5] -4.55% | [6] 4.2%

Cc1nc(N)c2c(n1)C(Cc1ccccc1)N(C(=O)c1ccccc1)C2 (configuration not stated)
inactive: [1] -5.6% | [2] -4.3% | [3] -24.1% | [4] -24.4% | [5] 6.55% | [6] -17.4%

CSc1cc(C)c(O)c(CO)c1
inactive: [1] 6.7% | [2] 2.9% | [3] 18.2% | [4] -2.35% | [5] 12.7% | [6] 3%

Cc1c2cccc(Br)c2c[n+]2ccccc12
inactive: [1] 20.9% | [2] 18.4% | [3] 39% | [4] -21.4% | [5] 1.3% | [6] 31.1%

CC(=O)OC[C@]1(C)CCCC2(C)C1CCC1C=C(C)[C@H]3CCC12C3 (some centres not stated)
inactive: [1] 2.05% | [2] -2.85% | [3] -17.8% | [4] -1.65% | [5] -3.1% | [6] 11.3%

Cc1ccc(NC(=O)c2ccco2)c(C)c1
inactive: [1] -2.3% | [2] -2.55% | [3] 5.05% | [4] 2.65% | [5] 8.4% | [6] -3.1%

CCOc1ccc(NC(=O)CCc2nnc(SC)o2)cc1
inactive: [1] 20.5% | [2] -17.2% | [3] -4.75% | [4] -16.4% | [5] 29.1% | [6] 23.2%

CN1CCC(c2ccccc2)(C(O)(c2ccccc2)c2ccccc2)CC1
inactive: [1] 3.15% | [2] 1.25% | [3] -6% | [4] 12.1% | [5] 0.65% | [6] 12.7%

O=c1ccn2cnc3c(ncn3C3OC(CO)C(O)C3O)c2n1 (configuration not stated)
inactive: [1] 4.8% | [2] 9% | [3] 10.2% | [4] 7.2% | [5] -10.9% | [6] 9.85%
